For 19 compounds, outcome and AC50 results are on record in PubChem BioAssay (EPA / NIEHS).

Inconclusive results are not listed. The source made the active and inactive calls. The calls were made as follows, unless noted: active = hit-call score of the fitted dose curve at least 0.9, where 1 is the maximum; inconclusive = response in the unintended direction; inactive = score below 0.9.

The target in experiment [1] is human Retinoid X Receptor beta (RXRb), RXRB (gene 6257) (UniProt P28702). In words: ATG_RXRb_TRANS: Attagene TRANS-FACTORIAL HepG2 Assay for human Retinoid X Receptor beta (RXRb) (AID 2283013). An outline of the steps: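 HepG2 cells were transiently transfected with multiplexed GAL4-UAS reporters and a chimeric RXRb-Gal4 construct, then exposed for 24 h. Reporter mRNA was quantified by RT-PCR, FAM labeling, HpaI digestion and capillary electrophoresis; gain of signal was scored against DMSO.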
Chain of human Retinoid X Receptor beta (RXRb), RXRB (gene 6257) (P28702 whole entry, looked up, the tested form may be a part): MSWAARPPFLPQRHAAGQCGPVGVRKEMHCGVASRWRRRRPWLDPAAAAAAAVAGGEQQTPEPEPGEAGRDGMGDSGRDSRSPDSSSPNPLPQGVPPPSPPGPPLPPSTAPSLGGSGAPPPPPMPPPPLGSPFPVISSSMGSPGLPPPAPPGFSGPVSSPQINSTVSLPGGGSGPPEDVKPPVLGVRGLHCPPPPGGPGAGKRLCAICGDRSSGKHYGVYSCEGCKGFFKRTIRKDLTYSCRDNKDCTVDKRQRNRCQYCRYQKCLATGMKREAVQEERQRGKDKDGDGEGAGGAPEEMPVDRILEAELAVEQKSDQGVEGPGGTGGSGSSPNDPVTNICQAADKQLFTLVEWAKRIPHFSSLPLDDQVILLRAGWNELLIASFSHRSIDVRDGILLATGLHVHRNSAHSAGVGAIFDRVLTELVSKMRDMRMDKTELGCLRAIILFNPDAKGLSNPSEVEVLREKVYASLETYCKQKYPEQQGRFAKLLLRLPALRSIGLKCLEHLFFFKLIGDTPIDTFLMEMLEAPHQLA

The target of experiment [2] is human Vitamin D Receptor (VDR), VDR (gene 7421) (UniProt P11473). Put plainly: ATG_VDR_TRANS: Attagene TRANS-FACTORIAL HepG2 Assay for human Vitamin D Receptor (VDR) (AID 2283022). An outline of the steps:
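Steps: transfect HepG2 with GAL4-UAS-driven reporter constructs; dose compounds 24 h; isolate RNA, reverse-transcribe, PCR-amplify with 6-FAM-labelled primer extension and HpaI digestion; quantify fragments by capillary electrophoresis relative to DMSO.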

Experiment [3] concerns the target human Thyroid Receptor alpha (THRa1), THRA (gene 7067) (UniProt P10827). Put plainly: ATG_THRa1_TRANS: Attagene TRANS-FACTORIAL HepG2 Assay for human Thyroid Receptor alpha (THRa1) (AID 2283014). An outline of the steps: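 Reporter transcript induction, read by capillary electrophoresis of 6-FAM-labelled RT-PCR products, reflects activity of a transfected THRa1-Gal4 fusion in HepG2 liver cells. Cells were dosed for 24 h; activity was fitted in the positive direction against DMSO.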

Read-out in experiment [4]: E-selectin (Homo sapiens) (UniProt P16581)
Put plainly: BSK_3C_Eselectin: BioMAP Diversity Plus: 3C Assay for Eselectin Biomarker Activity (AID 2283015; active = hit-call score of the fitted dose curve at least 0.9, where 1 is the maximum; inactive = score below 0.9). The following applies: primary human endothelial cells (HUVEC); actives raise or lower the signal. An outline of the steps:
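ELISA read-out of E-selectin on endothelial monolayers after 24 h chemical treatment. Human umbilical vein primary cells served as the system, with DMSO defining baseline activity for bidirectional fitting.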

Read-out in experiment [5]: Interleukin-1 alpha (IL1a), IL1A (gene 3552)
In words: BSK_BE3C_IL1a: BioMAP Diversity Plus: BE3C Assay for Interleukin-1 alpha (IL1a) Biomarker Activity (AID 2283016; active = hit-call score of the fitted dose curve at least 0.9, where 1 is the maximum; inactive = score below 0.9). The following applies: primary human bronchial epithelial cells; actives raise or lower the signal. An outline of the steps:
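Human primary bronchial epithelial cells, 24 h chemical exposure; IL-1a quantified by ELISA, fitted bidirectionally against DMSO. Cytotoxicity assessed in parallel by SRB total-protein staining at the time of measurement.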

Read-out in experiment [6]: Monocyte Chemoattractant Protein-1 (MCP1), CCL2 (gene 6347)
Put plainly: BSK_3C_MCP1: BioMAP Diversity Plus: 3C Assay for Monocyte Chemoattractant Protein-1 (MCP1) Biomarker Activity (AID 2283017; active = hit-call score of the fitted dose curve at least 0.9, where 1 is the maximum; inactive = score below 0.9). Conditions: primary human endothelial cells (HUVEC); actives raise or lower the signal. An outline of the steps:
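ELISA read-out of MCP-1 from human umbilical vein endothelial cell cultures harvested 24 h post-dosing. Gain or loss of signal was fitted relative to DMSO.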

Read-out in experiment [7]: Monocyte Chemoattractant Protein-1 (MCP1), CCL2 (gene 6347)
In words: BSK_4H_MCP1: BioMAP Diversity Plus: 4H Assay for Monocyte Chemoattractant Protein-1 (MCP1) Biomarker Activity (AID 2283018; active = hit-call score of the fitted dose curve at least 0.9, where 1 is the maximum; inactive = score below 0.9). Conditions: primary human endothelial cells (HUVEC); actives raise or lower the signal. An outline of the steps:
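Human umbilical vein endothelial cells (4H system) exposed to chemicals for 24 h in 96-well format. MCP-1 measured by ELISA; bidirectional fitting against DMSO, with SRB total-protein staining in parallel cultures for cytotoxicity.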

Read-out in experiment [8]: Human Leukocyte Antigen - DR isotype (HLADR), HLA-DRA (gene 3122)
In words: BSK_3C_HLADR: BioMAP Diversity Plus: 3C Assay for Human Leukocyte Antigen - DR isotype (HLADR) Biomarker Activity (AID 2283019; active = hit-call score of the fitted dose curve at least 0.9, where 1 is the maximum; inactive = score below 0.9;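 also: ELISA of cell-surface HLA-DR on HUVEC 24 h after dosing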). The following applies: primary human endothelial cells (HUVEC); actives raise or lower the signal. An outline of the steps:
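ELISA readout of surface HLA-DR on human umbilical vein endothelium, taken 24 h after chemical treatment. Gain- and loss-of-signal were both fitted relative to DMSO.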

Read-out in experiment [9]: Interleukin-8 (IL8), CXCL8 (gene 3576)
In words: BSK_3C_IL8: BioMAP Diversity Plus: 3C Assay for Interleukin-8 (IL8) Biomarker Activity (AID 2283020; active = hit-call score of the fitted dose curve at least 0.9, where 1 is the maximum; inactive = score below 0.9). The following applies: primary human endothelial cells (HUVEC); actives raise or lower the signal. An outline of the steps: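 Primary human umbilical vein endothelial cells were dosed for 24 h. IL-8 was quantified by ELISA and fitted bidirectionally against DMSO. Cytotoxicity was assessed in parallel cultures by SRB staining at 560 nm.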

Read-out in experiment [10]: Monokine induced gamma interferon (MIG), CXCL9 (gene 4283)
Put plainly: BSK_3C_MIG: BioMAP Diversity Plus: 3C Assay for Monokine induced gamma interferon (MIG) Biomarker Activity (AID 2283021; active = hit-call score of the fitted dose curve at least 0.9, where 1 is the maximum; inactive = score below 0.9). The following applies: primary human endothelial cells (HUVEC); actives raise or lower the signal. An outline of the steps: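 HUVEC primary endothelial cultures dosed with chemical; MIG quantified by ELISA at 24 h. Data fitted bidirectionally against DMSO control, with parallel SRB total-protein staining for cytotoxicity.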

Experiment [11] is described as follows: BSK_3C_SRB: Viability Assessment in the BioMAP Diversity Plus: 3C Assay (AID 2283023; active = hit-call score of the fitted dose curve at least 0.9, where 1 is the maximum; inactive = score below 0.9;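 also: fitted both ways against DMSO so a hit may be signal rise or drop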). Conditions: primary human endothelial cells (HUVEC). An outline of the steps:
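Absorbance at 560 nm of sulforhodamine B-stained (0.1%) total protein served as a cytotoxicity readout in human umbilical vein endothelial cells, 24 h after chemical treatment. Signal was fitted bidirectionally relative to DMSO.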

Read-out in experiment [12]: Matrix Metallopeptidase 1 (MMP1), MMP1 (gene 4312)
Put plainly: BSK_BE3C_MMP1: BioMAP Diversity Plus: BE3C Assay for Matrix Metallopeptidase 1 (MMP1) Biomarker Activity (AID 2283024; active = hit-call score of the fitted dose curve at least 0.9, where 1 is the maximum; inactive = score below 0.9). Conditions: primary human bronchial epithelial cells; actives raise or lower the signal. An outline of the steps:
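Human primary bronchial epithelial cells (BE3C system) dosed for 24 h; MMP-1 quantified by ELISA. Bidirectional fit against DMSO; cytotoxicity tracked in parallel cultures by SRB total-protein staining.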

The nature of experiment [13]: BSK_3C_Vis: BioMAP Diversity Plus: 3C Assay for Morphology Visualization (AID 2283025; active = hit-call score of the fitted dose curve at least 0.9, where 1 is the maximum; inactive = score below 0.9;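 also: fitted both ways so gain or loss versus DMSO counts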). The following applies: primary human endothelial cells (HUVEC). An outline of the steps: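 Human umbilical vein endothelial cell morphology was inspected by light microscopy 24 h after chemical dosing; scored bidirectionally relative to DMSO.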
Read-out in experiment [14]: Pselectin, SELP (gene 6403)
Put plainly: BSK_4H_Pselectin: BioMAP Diversity Plus: 4H Assay for Pselectin Biomarker Activity (AID 2283026; active = hit-call score of the fitted dose curve at least 0.9, where 1 is the maximum; inactive = score below 0.9). Conditions: primary human endothelial cells (HUVEC); actives raise or lower the signal. An outline of the steps:
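Primary human umbilical vein endothelial cells were treated 24 h, and cell-surface P-selectin was then quantified by ELISA. Bidirectional fit versus DMSO; cytotoxicity checked in parallel cultures by SRB total-protein staining.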

Experiment [15] is described as follows: BSK_4H_SRB: Viability Assessment in the BioMAP Diversity Plus: 4H Assay (AID 2283027; active = hit-call score of the fitted dose curve at least 0.9, where 1 is the maximum; inactive = score below 0.9;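 also: cells exposed to compound for 24 h before staining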). Conditions: primary human endothelial cells (HUVEC). An outline of the steps: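 Human umbilical vein endothelial cells, 24 h after chemical dosing; total protein measured by 0.1% sulforhodamine B staining after 10% TCA fixation, read at 560 nm. Bidirectional fitting against DMSO.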

Experiment [16] is described as follows: BSK_BE3C_SRB: Viability Assessment in the BioMAP Diversity Plus: BE3C Assay (AID 2283028; active = hit-call score of the fitted dose curve at least 0.9, where 1 is the maximum; inactive = score below 0.9). The following applies: primary human bronchial epithelial cells. An outline of the steps: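 Cells (human bronchial epithelial, primary) are treated with chemicals, and after 24 h the parallel cultures are fixed in 10% TCA. These are then stained with 0.1% SRB and read at 560 nm. Gain or loss of signal is fitted relative to DMSO.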

Read-out in experiment [17]: Thrombomodulin, THBD (gene 7056)
Put plainly: BSK_3C_Thrombomodulin: BioMAP Diversity Plus: 3C Assay for Thrombomodulin Biomarker Activity (AID 2283029; active = hit-call score of the fitted dose curve at least 0.9, where 1 is the maximum; inactive = score below 0.9). The following applies: primary human endothelial cells (HUVEC); actives raise or lower the signal. An outline of the steps: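 Human umbilical vein endothelial cells were exposed to chemicals for 24 h; cell-surface thrombomodulin quantified by ELISA, with bidirectional fitting against DMSO baseline.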

Read-out in experiment [18]: Urokinase-type plasminogen activator receptor (uPAR), PLAUR (gene 5329)
Put plainly: BSK_4H_uPAR: BioMAP Diversity Plus: 4H Assay for Urokinase-type plasminogen activator receptor (uPAR) Biomarker Activity (AID 2283030; active = hit-call score of the fitted dose curve at least 0.9, where 1 is the maximum; inactive = score below 0.9). The following applies: primary human endothelial cells (HUVEC); actives raise or lower the signal. An outline of the steps:
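Cell-surface uPAR ELISA signal, measured 24 h after dosing human umbilical vein endothelial cells, was analyzed with bidirectional fitting relative to DMSO. Parallel SRB staining of total protein tracked overt cytotoxicity.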

Read-out in experiment [19]: Vascular endothelial growth factor receptor 2 (Homo sapiens) (UniProt P35968)
In words: BSK_4H_VEGFRII: BioMAP Diversity Plus: 4H Assay for Vascular endothelial growth factor receptor 2 (VEGFR2) Biomarker Activity (AID 2283031; active = hit-call score of the fitted dose curve at least 0.9, where 1 is the maximum; inactive = score below 0.9). Conditions: primary human endothelial cells (HUVEC); actives raise or lower the signal. An outline of the steps:
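ELISA read-out of VEGFRII in primary human umbilical vein endothelium, taken 24 h after chemical treatment. Responses are expressed relative to DMSO, with bidirectional fitting.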

Read-out in experiment [20]: Human Leukocyte Antigen - DR isotype (HLADR), HLA-DRA (gene 3122)
Put plainly: BSK_BE3C_HLADR: BioMAP Diversity Plus: BE3C Assay for Human Leukocyte Antigen - DR isotype (HLADR) Biomarker Activity (AID 2283032; active = hit-call score of the fitted dose curve at least 0.9, where 1 is the maximum; inactive = score below 0.9). The following applies: primary human bronchial epithelial cells; actives raise or lower the signal. An outline of the steps: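 Human primary bronchial epithelial cells (BE3C system) exposed to compound for 24 hours; cell-surface HLA-DR measured by ELISA, fitted bidirectionally relative to DMSO. Total protein by SRB in parallel cultures tracked cytotoxicity.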

Chain of human Thyroid Receptor alpha (THRa1), THRA (gene 7067) (P10827 whole entry, looked up, the tested form may be a part): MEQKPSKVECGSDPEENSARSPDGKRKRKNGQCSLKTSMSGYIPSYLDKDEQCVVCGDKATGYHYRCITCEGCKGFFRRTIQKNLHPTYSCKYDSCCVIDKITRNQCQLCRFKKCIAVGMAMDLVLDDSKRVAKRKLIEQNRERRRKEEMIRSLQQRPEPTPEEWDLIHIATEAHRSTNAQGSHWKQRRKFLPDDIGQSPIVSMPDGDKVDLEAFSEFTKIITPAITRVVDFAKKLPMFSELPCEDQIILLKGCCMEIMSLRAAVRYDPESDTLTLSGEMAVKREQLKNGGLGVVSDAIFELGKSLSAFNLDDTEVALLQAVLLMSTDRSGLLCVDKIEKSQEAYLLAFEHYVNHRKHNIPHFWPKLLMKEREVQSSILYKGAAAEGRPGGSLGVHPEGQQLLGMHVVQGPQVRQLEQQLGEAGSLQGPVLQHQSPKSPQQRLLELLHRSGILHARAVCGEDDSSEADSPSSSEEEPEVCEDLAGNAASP
Chain of human Vitamin D Receptor (VDR), VDR (gene 7421) (P11473 whole entry, looked up, the tested form may be a part): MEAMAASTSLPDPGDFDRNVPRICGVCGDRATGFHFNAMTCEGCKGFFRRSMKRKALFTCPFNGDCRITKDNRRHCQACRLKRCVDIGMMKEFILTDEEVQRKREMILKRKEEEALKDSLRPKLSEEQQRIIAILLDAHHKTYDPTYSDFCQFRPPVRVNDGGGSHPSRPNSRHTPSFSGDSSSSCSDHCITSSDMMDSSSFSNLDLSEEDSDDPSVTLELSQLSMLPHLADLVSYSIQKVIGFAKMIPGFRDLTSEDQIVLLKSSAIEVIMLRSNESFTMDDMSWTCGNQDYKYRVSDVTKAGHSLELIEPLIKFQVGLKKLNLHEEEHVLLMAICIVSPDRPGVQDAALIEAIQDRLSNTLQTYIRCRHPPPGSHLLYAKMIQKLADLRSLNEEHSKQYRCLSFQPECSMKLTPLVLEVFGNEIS
Chain of E-selectin (Homo sapiens) (P16581 whole entry, looked up): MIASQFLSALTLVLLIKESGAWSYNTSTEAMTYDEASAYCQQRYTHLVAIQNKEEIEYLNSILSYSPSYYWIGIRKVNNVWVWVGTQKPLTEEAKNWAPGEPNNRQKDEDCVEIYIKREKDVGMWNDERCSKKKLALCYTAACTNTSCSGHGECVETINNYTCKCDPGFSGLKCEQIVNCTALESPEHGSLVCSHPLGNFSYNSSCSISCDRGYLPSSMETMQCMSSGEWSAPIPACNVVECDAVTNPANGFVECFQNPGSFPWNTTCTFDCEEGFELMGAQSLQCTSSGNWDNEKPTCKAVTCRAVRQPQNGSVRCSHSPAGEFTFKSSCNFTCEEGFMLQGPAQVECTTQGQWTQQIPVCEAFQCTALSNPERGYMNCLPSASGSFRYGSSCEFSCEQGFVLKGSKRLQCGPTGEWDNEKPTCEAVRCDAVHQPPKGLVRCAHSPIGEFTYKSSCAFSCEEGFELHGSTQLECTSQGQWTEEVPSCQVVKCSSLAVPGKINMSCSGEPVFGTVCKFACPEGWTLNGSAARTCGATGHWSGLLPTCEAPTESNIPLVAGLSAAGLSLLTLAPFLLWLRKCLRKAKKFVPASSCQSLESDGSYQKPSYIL

Consider `CC(=O)NS(=O)(=O)c1ccc(N)cc1`, for which the compound was classed as inactive in [1] and in experiment [2].

One may read the AC50 as the midpoint of the concentration-response curve, whichever way the signal moves. As to `Oc1ccc(Cl)cc1Cc1cc(Cl)ccc1O`, the AC50 in experiment [1] was 6.46 µM (active). In addition, the outcome in experiment [3] and in experiment [2] was inactive.

In the case of `CC(C)=CCC/C(C)=C\C#N`, the compound was called inactive in [1] and in experiment [2].

With `CCOC(=O)[C@H](C)O`, the outcome in experiment [1] and in experiment [2] was inactive.

With `C=CC(C)(CCC=C(C)C)OC(=O)C(C)C` (configuration not stated), in experiment [1], the AC50 is 57.4 µM (active). For the same compound, the compound was classed as inactive in experiment [3] and in experiment [2].

As for `CC(CC=O)c1ccccc1` (configuration not stated), the compound was classed as inactive in experiment [1] and in experiment [2].

Consider `Cn1c(=O)[nH]c2ncn(C)c2c1=O`, for which the result in [1] and in experiment [2] was inactive.

As to `CN(C)CCCN(C)C`, the result in [3] and in [2] was inactive.

In the case of `OC1OCCOC1O` (configuration not stated), the call in [3] and in experiment [2] was inactive.

With `OC1CCCC1`, the compound was called inactive in experiment [3] and in [2].

For `CC=C1CC2C=CC1C2` (configuration not stated), the compound was called inactive in experiment [3] and in experiment [2].

As for `COCC(C)N` (configuration not stated), the compound was called inactive in [3] and in experiment [2].

Take `O=C(c1ccccc1)c1ccc(O)c(O)c1O`: the compound was called inactive in [3] and in experiment [2].

As for `C=CC=CC=CCCCCC`, the outcome in [3], in [4], in experiment [5], in experiment [6], in experiment [7] and in experiment [8] was inactive. Further, the outcome in experiment [9], in experiment [10], in [11], in [12], in [13] and in [14] was inactive. The result in experiment [15], in [16], in experiment [17], in [18] and in [19] was inactive. For the same compound, in [20], the half-maximal activity concentration (AC50) is 5 µM (active).

On to `C=C[Si](C)(C)O[Si](C)(C)C=C`, for which the call in experiment [3] and in [2] was inactive.

Consider `CCCCNc1ccc(NCCCC)c2c1C(=O)c1ccccc1C2=O`, for which the call in experiment [3], in experiment [4], in experiment [5], in experiment [6], in [8] and in experiment [9] was inactive. In addition, the result in experiment [10], in experiment [11], in experiment [13], in experiment [14], in [15] and in experiment [16] was inactive. In addition, the result in experiment [17], in [18] and in experiment [19] was inactive. In addition, the AC50 is 0.00419 µM (active) in [7], 6.81 µM (active) in [12] and 5 µM (active) in experiment [20].

Consider `c1cc(N(CC2CO2)CC2CO2)ccc1OCC1CO1` (configuration not stated), for which the result in experiment [3] and in experiment [2] was inactive.

Turning to `CC=CC(=O)N(CC)c1ccccc1C`, the compound was called inactive in experiment [3] and in [2].

With `CCOC(=O)CC`, the compound was called inactive in [3] and in experiment [2].
